17 compounds from PubChem BioAssay (Tox21) can be followed below.

Molecules are shown by their SMILES. Results filed as inconclusive are left out. The source made the active and inactive calls. Unless noted, the call rests on the fitted dose curve.

Test [1] has as its target Peroxisome proliferator-activated receptor delta (Homo sapiens) (UniProt Q03181). Briefly: qHTS assay to identify small molecule agonists of the peroxisome proliferator-activated receptor delta (PPARd) signaling pathway (AID 743212).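 Further: HEK293H cells with PPARd UAS beta-lactamase reporter GeneBLAzer system.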 The method in brief:
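Steps: seed PPARd-bla HEK293H cells; incubate 5 h, 37 C, 5% CO2; add compounds in DMSO; incubate, 37 C; add LiveBLAzer B/G FRET substrate; hold 2 h at room temperature; measure fluorescence.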
(In general: In qHTS, concentration-response curves come from the screen itself.)

The nature of test [2]: qHTS assay to identify small molecule antagonists of the peroxisome proliferator-activated receptor delta (PPARd) signaling pathway - cell viability counter screen (AID 743213; active means well fitted curve in the direction sought with a large enough effect in the repeat runs; an effect the other way counts as inactive or inconclusive; further: nearly all actives have a fitted effect of over 50% in size; further: potency means the concentration at half of the fitted maximal effect). Summed up: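 Viability counter-screen, qHTS format: PPARd-bla HEK293H, L165041 300 nM final, 17 h compound exposure at 37 C, CellTiter-Glo luminescence after 30 min RT.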
For test [3], the target named is Peroxisome proliferator-activated receptor delta (Homo sapiens) (UniProt Q03181). Briefly: qHTS assay to identify small molecule antagonists of the peroxisome proliferator-activated receptor delta (PPARd) signaling pathway (AID 743215; active means well fitted inhibition curve with a large enough effect in the signal ratio in the repeat runs, not every such curve was filed as active; the % refers to the signal ratio;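 further: cells stimulated with agonist L165041 at 300 nM final during compound exposure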; further: potency means the concentration at half of the fitted maximal effect). The method in brief: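 Here, a reporter line (HEK293H, beta-lactamase under a UAS) measures PPARd signaling. Compounds are tested against agonist L165041 at 300 nM final concentration over 17 h at 37 C, with fluorescence read after substrate.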
Peroxisome proliferator-activated receptor delta (Homo sapiens), sequence (Q03181 whole entry, looked up): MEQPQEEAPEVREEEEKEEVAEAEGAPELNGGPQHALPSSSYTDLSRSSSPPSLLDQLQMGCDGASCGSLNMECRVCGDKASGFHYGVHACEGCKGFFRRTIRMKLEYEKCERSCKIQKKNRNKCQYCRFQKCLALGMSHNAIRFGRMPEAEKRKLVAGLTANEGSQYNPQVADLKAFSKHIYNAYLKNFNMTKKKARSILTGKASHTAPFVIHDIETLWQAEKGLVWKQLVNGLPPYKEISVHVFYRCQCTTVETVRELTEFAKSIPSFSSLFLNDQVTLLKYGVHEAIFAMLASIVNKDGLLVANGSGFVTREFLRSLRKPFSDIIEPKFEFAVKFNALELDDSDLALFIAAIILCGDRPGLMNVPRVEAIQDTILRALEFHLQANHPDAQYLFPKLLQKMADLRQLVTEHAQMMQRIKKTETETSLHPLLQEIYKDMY

Test [4] can be described thus: qHTS assay to identify small molecule agonists of the farnesoid-X-receptor (FXR) signaling pathway - cell viability counter screen (AID 743218; active means well fitted curve in the direction sought with a large enough effect in the repeat runs; an effect the other way counts as inactive or inconclusive; further: nearly all actives have a fitted effect of over 45% in size; further: potency means the concentration at half of the fitted maximal effect). The method in brief:
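Quantitative HTS counter screen measuring ATP-based viability via CellTiter-Glo luminescence in HEK 293T cells carrying a UAS-driven beta-lactamase reporter, after 16 h compound exposure at 37 C.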

Test [5] is described as follows: qHTS assay to identify small molecule antagonists of the farnesoid-X-receptor (FXR) signaling pathway - cell viability counter screen (AID 743221; active means well fitted cell-killing curve with a large enough effect in the repeat runs, not every such curve was filed as active; further: nearly all actives have a fitted effect of over 50% in size). The method in brief: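 Cytotoxicity counter screen run in the FXR-bla reporter wells: HEK 293T cells exposed to compound with 50 uM (final) chenodeoxycholic acid for 16 h, 37 C, then viability measured by CellTiter-Glo luminescence after 30 min, room temperature.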

Test [6] can be described thus: qHTS assay to identify small molecule agonists of the NFkB signaling pathway - cell viability counter screen (AID 1159515). Further: nearly all actives have a fitted effect of over 55% in size. Further: potency means the concentration at half of the fitted maximal effect. The method in brief:
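Tox21 library compounds were tested for cytotoxicity against NFkB-bla ME-180 cells during a 5 hr exposure at 37 C. CellTiter-Glo luminescence served as the viability read-out.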

Test [7] in a line: qHTS assay to identify small molecule agonists of the endoplasmic reticulum stress response signaling pathway - cell viability counter screen (AID 1159517). Further: nearly all actives have a fitted effect of over 50% in size. Further: potency means the concentration at half of the fitted maximal effect. The method in brief:
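After overnight attachment, ESRE-bla HeLa cells were treated with Tox21 library compounds for 5 hr. CellTiter-Glo luminescence, read 30 min post-addition at room temperature, reported viability.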

A short description of test [8]: qHTS assay to identify small molecule antagonists of the retinoid-related orphan receptor gamma (ROR-gamma) signaling pathway - cell viability counter screen (AID 1159520; active means well fitted curve in the direction sought with a large enough effect in the repeat runs; an effect the other way counts as inactive or inconclusive; further: nearly all actives have a fitted effect of over 50% in size; further: potency means the concentration at half of the fitted maximal effect). The method in brief: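 Cytotoxicity was read from cellular ATP (CellTiter-Glo luminescence) after 16 hr at 37 C with 1 uM doxycycline induction. The inducer was added 2 hr after compound transfer to Tet-on ROR gamma CHO cells.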

Test [9] in a line: qHTS assay to identify small molecule agonists of the AP-1 signaling pathway - cell viability counter screen (AID 1159525). Further: nearly all actives have a fitted effect of over 55% in size. Further: potency means the concentration at half of the fitted maximal effect. Summed up: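 Intracellular ATP by Cell Titer Glo luminescence (30 min, RT) in the same ME-180 AP-1-bla wells after the 5 h compound exposure at 37 °C. Normalised to tetra n-octyl ammonium bromide and DMSO controls.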
The nature of test [10]: qHTS assay to identify small molecule agonists of the AP-1 signaling pathway (AID 1159526).
Test [11] in a line: qHTS assay to identify small molecule agonists of the RXR signaling pathway - cell viability counter screen (AID 1159529; active means well fitted curve in the direction sought with a large enough effect in the repeat runs; an effect the other way counts as inactive or inconclusive; further: nearly all actives have a fitted effect of over 50% in size; further: potency means the concentration at half of the fitted maximal effect). Summed up: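 CellTiter-Glo luminescence gave viability in the wells also read for beta-lactamase. Cells (RXR-alpha-UAS-bla HEK 293T, 2% charcoal-stripped FBS medium) had 5 hr plating, then 16 hr compound exposure at 37 C; tetraoctyl ammonium bromide served as positive control.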

The target of test [12] is Vitamin D3 receptor (Homo sapiens) (UniProt P11473). Description: qHTS assay to identify small molecule agonists of the vitamin D receptor (VDR) signaling pathway (AID 743222). The method in brief: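 Tox21 cell reporter format: VDR-bla line, 16 h compound exposure in 5% CO2 at 37C, then fluorescence intensity after 2 h with LiveBLAzer B/G FRET substrate.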
Vitamin D3 receptor (Homo sapiens), sequence (P11473 whole entry, looked up): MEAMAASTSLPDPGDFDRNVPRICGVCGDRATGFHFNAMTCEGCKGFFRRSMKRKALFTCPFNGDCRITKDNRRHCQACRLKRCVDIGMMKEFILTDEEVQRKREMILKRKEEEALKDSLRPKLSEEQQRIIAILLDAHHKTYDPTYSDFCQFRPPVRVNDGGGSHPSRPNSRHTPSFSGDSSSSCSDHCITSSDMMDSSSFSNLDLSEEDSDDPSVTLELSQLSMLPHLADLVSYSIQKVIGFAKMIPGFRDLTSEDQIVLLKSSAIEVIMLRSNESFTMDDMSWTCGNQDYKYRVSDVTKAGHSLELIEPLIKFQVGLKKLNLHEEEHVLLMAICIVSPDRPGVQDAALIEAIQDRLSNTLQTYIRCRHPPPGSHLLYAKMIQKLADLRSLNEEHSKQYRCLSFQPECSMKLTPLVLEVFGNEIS
A short description of test [13]: qHTS assay to identify small molecule agonists of the vitamin D receptor (VDR) signaling pathway - cell viability counter screen (AID 743224; active means well fitted curve in the direction sought with a large enough effect in the repeat runs; an effect the other way counts as inactive or inconclusive; further: nearly all actives have a fitted effect of over 50% in size; further: potency means the concentration at half of the fitted maximal effect). Summed up: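 CellTiter-Glo viability readout on VDR-bla cells, measured after 16 h of compound treatment at 37C in the same wells.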
A short description of test [14]: qHTS assay to identify small molecule antagonists of the vitamin D receptor (VDR) signaling pathway - cell viability counter screen (AID 743225; active means well fitted curve in the direction sought with a large enough effect in the repeat runs; an effect the other way counts as inactive or inconclusive; further: nearly all actives have a fitted effect of over 50% in size; further: potency means the concentration at half of the fitted maximal effect). The method in brief:
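Cytotoxicity counter screen read by CellTiter-Glo luminescence (30 min, room temperature) in the same wells as the VDR-bla antagonist readout. HEK 293T VDR-UAS-bla cells had 16 h at 37C with compound and 3 nM (final) 1-alpha,25-dihydroxyvitamin D3, then 2 h with FRET substrate.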

Test [15] deals with Bile acid receptor (Homo sapiens) (UniProt Q96RI1). Briefly: qHTS assay to identify small molecule antagonists of the farnesoid-X-receptor (FXR) signaling pathway (AID 743217; active means well fitted inhibition curve with a large enough effect in the signal ratio in the repeat runs, not every such curve was filed as active; the % refers to the signal ratio; further: potency means the concentration at half of the fitted maximal effect). The method in brief:
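Test compounds are pin-transferred onto FXR-bla HEK 293T cells, then chenodeoxycholic acid is added at 50 uM final. After 16 h at 37 °C, LiveBLAzer B/G substrate is applied for 2 h at room temperature and fluorescence read.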

Test [16] deals with Vitamin D3 receptor (Homo sapiens) (UniProt P11473). Briefly: qHTS assay to identify small molecule antagonists of the vitamin D receptor (VDR) signaling pathway (AID 743223; active means well fitted inhibition curve with a large enough effect in the signal ratio in the repeat runs, not every such curve was filed as active; the % refers to the signal ratio). The method in brief:
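Antagonist mode: compound added to VDR-bla cells alongside agonist 1alpha,25-dihydroxyvitamin D3 (3 nM final), incubation 16 h at 37C. Read-out is LiveBLAzer FRET fluorescence, 2 h at room temperature.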

For test [17], the target named is Retinoic acid receptor RXR-alpha (Homo sapiens) (UniProt P19793). Description: qHTS assay to identify small molecule agonists of the RXR signaling pathway (AID 1159527). Further: nearly all actives have a fitted effect of over 35% in size. Further: potency means the concentration at half of the fitted maximal effect. Summed up:
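Agonist-mode beta-lactamase reporter assay: HEK 293T RXR-alpha-UAS-bla cells treated 16 hr at 37 C with compounds, 9-cis retinoic acid as positive control. LiveBLAzer FRET substrate, 405 nm excitation, 460/530 nm emission.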

Test [18] has as its target Bile acid receptor (Homo sapiens) (UniProt Q96RI1). Description: qHTS assay to identify small molecule agonists of the farnesoid-X-receptor (FXR) signaling pathway (AID 743220; active means well fitted activation curve with a large enough effect in the signal ratio in the repeat runs, not every such curve was filed as active; the % refers to the signal ratio). The method in brief:
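FXR-UAS-bla HEK 293T cells carrying a UAS-driven beta-lactamase reporter were plated for 5 h at 37C/5% CO2, then exposed to DMSO-dissolved Tox21 10K compounds for 16 h at 37C. A LiveBLAzer B/G FRET substrate was loaded for 2 h at room temperature before fluorescence reading.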

For test [19], the target named is Nuclear receptor ROR-gamma (Homo sapiens) (UniProt P51449). Briefly: qHTS assay to identify small molecule antagonists of the retinoid-related orphan receptor gamma (ROR-gamma) signaling pathway (AID 1159521; active means well fitted curve in the direction sought with a large enough effect in the repeat runs; an effect the other way counts as inactive or inconclusive). The method in brief: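 Antagonist read-out: drop in luminescence (ONE-Glo) from an RORE-LUC reporter in CHO cells with doxycycline-inducible ROR-gamma; 2 hr compound pretreatment, 1 uM doxycycline, 16 hr incubation at 37 C.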

Bile acid receptor (Homo sapiens), sequence (Q96RI1 whole entry, looked up): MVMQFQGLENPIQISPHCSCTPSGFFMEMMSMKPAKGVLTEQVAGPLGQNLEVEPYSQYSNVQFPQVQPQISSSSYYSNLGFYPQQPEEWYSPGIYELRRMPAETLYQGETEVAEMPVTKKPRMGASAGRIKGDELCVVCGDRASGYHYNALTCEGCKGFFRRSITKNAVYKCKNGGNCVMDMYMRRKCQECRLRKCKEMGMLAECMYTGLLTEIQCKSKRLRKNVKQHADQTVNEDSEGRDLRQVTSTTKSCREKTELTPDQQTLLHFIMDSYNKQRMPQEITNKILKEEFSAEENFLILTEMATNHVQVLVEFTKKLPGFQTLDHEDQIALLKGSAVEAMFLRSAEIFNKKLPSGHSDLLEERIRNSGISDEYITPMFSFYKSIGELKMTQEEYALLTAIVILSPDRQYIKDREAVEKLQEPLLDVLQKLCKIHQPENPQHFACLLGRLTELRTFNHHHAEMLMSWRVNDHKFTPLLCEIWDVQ
Retinoic acid receptor RXR-alpha (Homo sapiens), sequence (P19793 whole entry, looked up): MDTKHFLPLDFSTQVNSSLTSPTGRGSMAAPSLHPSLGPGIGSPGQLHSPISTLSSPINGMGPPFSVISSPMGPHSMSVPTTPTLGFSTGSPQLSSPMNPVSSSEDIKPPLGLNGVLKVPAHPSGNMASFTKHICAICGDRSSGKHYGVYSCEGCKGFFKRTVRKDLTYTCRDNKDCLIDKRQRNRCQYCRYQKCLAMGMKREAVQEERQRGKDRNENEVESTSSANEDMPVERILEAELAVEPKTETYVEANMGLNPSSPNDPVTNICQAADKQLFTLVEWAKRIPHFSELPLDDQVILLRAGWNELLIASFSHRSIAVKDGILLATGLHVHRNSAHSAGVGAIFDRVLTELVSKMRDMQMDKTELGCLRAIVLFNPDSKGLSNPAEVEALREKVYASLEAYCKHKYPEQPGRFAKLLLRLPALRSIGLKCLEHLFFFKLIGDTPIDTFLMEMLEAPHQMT

Take `O=C(c1ccc(F)cc1)C1CCN(CCn2c(=O)[nH]c3ccccc3c2=O)CC1`: the Potency entry in test [1], in [2], in test [3], in test [4], in test [5] and in [6] was “inactive” each time. For the same compound, the Potency entry in test [7], in test [8], in test [9], in [10] and in test [11] was “inactive” in each case.
For `Cc1cccc(S(=O)(=O)O)c1C`, the Potency result in test [1], in [2], in test [3], in [4], in test [5] and in test [12] was “inactive” throughout. Also, the Potency result in test [13], in test [14], in [6], in test [7], in test [8] and in test [9] was “inactive” each time. In addition, in test [10], the Potency entry was “inactive”.
`Cc1c(C)c2c(c(C)c1O)CCC(C)(COc1ccc(CC3SC(=O)NC3=O)cc1)O2` (stereo not drawn): the Potency result in [2], in test [3], in test [15], in test [4], in test [5] and in [16] was “inactive” throughout. Besides, the Potency result in test [13], in [6], in [7], in test [8], in test [9] and in test [10] was “inactive” each time.
As to `O=[N+]([O-])c1ccccc1Nc1ccccc1`, the Potency entry in [2], in test [4], in test [5], in [12], in test [13] and in [14] was “inactive” throughout. For the same compound, the Potency entry in test [6], in test [7], in test [8], in [9], in test [10] and in test [17] was “inactive” throughout.
Consider `CCc1oc2ccccc2c1C(=O)c1cc(Br)c(O)c(Br)c1`, for which the Potency entry in [6], in test [7], in test [8] and in test [9] was “inactive” each time.
For the compound `CCC(CN)=C(c1ccccc1)c1ccccc1`, the Potency entry in [1], in test [12], in test [6], in test [7], in test [8] and in test [9] was “inactive” each time. The Potency result in [11] was “inactive”. Moreover, the Potency in [2] is 13.3 µM (active).
For the compound `NC(=O)NS(=O)(=O)c1ccc(N)cc1`, the Potency entry in test [2], in test [4], in test [5], in test [14], in [6] and in test [7] was “inactive” throughout. In addition, the Potency result in test [8], in test [9], in test [10], in test [17] and in test [11] was “inactive” throughout.
For `Fc1ccc([C@@H]2CCNC[C@H]2COc2ccc3c(c2)OCO3)cc1`, the Potency result in test [1], in test [15], in [18], in [6], in [7] and in [8] was “inactive” each time. For the same compound, the Potency entry in test [9] and in test [11] was “inactive” in each case.
As for `CC(C)(C)c1ccc(C(=O)O)cc1`, the Potency result in test [2], in test [15], in test [4], in test [18], in test [5] and in test [12] was “inactive” in each case. The Potency result in test [13], in [14], in [6], in test [7], in test [8] and in [9] was “inactive” throughout. The Potency result in [10], in test [17] and in test [11] was “inactive” each time.
Turning to `CCCCCCCC/C=C/CCCCCCCC1=NCCN1CCO`, the Potency in [2] is 49 µM (active); in [15] it was 54.9 µM (active); in [4] it was 21.9 µM (active); in test [13] it was 34.7 µM (active); in [14] it was 34.7 µM (active); in [6], 49 µM (active). For the same compound, the Potency in test [7] was 43.6 µM (active); in [8], 68.6 µM (active); in [19], 61.1 µM (active); in test [11] it was 49 µM (active).
`CC(=O)S[C@@H]1CC2=CC(=O)CC[C@]2(C)[C@H]2CC[C@@]3(C)[C@@H](CC[C@@]34CCC(=O)O4)[C@H]12`: the Potency result in [2], in test [13], in test [6], in test [7], in test [8] and in [9] was “inactive” in each case. Besides, in test [10], the Potency result was “inactive”.
With `O=c1cccccc1O`, the Potency entry in test [1], in test [15], in test [4], in [18], in test [5] and in test [16] was “inactive” in each case. Further, the Potency result in test [14], in test [6], in [7], in test [8], in test [9] and in [17] was “inactive” in each case. Also, in test [11], the Potency entry was “inactive”.
`CC(C)(C)C(=O)OCOC(=O)[C@@H]1N2C(=O)[C@@H](NC(=O)[C@H](N)c3ccccc3)[C@H]2SC1(C)C`: the Potency result in test [1], in test [2], in test [3], in test [15], in test [4] and in test [18] was “inactive” each time. For the same compound, the Potency entry in test [5], in test [12], in test [16], in [13], in [14] and in [6] was “inactive” throughout. Also, the Potency entry in test [7], in test [8], in test [9], in test [17] and in test [11] was “inactive” throughout.
For `CC(C)C(C)(C)C(C)(C)C(C)(C)S`, the Potency entry in test [6], in test [7], in [8], in test [9] and in [11] was “inactive” throughout.
As for `C[C@@H](NCCCc1cccc(C(F)(F)F)c1)c1cccc2ccccc12`, the Potency is 26.6 µM (active) in [2]; 29.8 µM (active) in test [3]; 29.8 µM (active) in test [13]; 23.9 µM (active) in test [14]; 23.9 µM (active) in test [6]; 23.9 µM (active) in test [7]. The Potency in test [8] is 29.8 µM (active); in test [9], 23.9 µM (active); in [11] it was 16.9 µM (active). The Potency entry in test [18] was “inactive”.
Turning to `Cc1oc(-c2ccccc2)nc1CCC(=O)c1ccc(CC2SC(=O)NC2=O)cc1` (stereo not drawn), the Potency entry in [2], in [4], in test [5], in test [16], in [13] and in test [6] was “inactive” throughout. The Potency entry in [7], in test [8], in test [9], in test [10] and in [11] was “inactive” in each case.
Turning to `Nc1c(Cl)cc(Cl)cc1Cl`, the Potency entry in test [1], in test [3], in test [15], in test [4], in test [18] and in test [5] was “inactive” throughout. The Potency entry in [12], in test [13], in [14], in [6], in test [7] and in test [8] was “inactive” each time. In addition, the Potency entry in test [9], in test [10] and in test [11] was “inactive” in each case. Besides, the Potency in test [17] was 12.1 µM (active).
